Screens as filed in PubChem.
The entries come from a sample that favours hits as a whole.
ROC1-CUL1 inh: inhibitors of human ROC1-CUL1 ubiquitin ligase activity. actives 0.6% (n = 140,000). inhibition, % at 10 µM. E3 ubiquitin-protein ligase RBX1 (Homo sapiens) + Cullin-1 (Homo sapiens), P62877+Q13616. AID 1347404, 2020. in vitro K48 di-Ub FRET, acceptor:donor ratio, 45 min; in the data active means inhibition above about 25%
Target sequence (P62877 whole entry, looked up): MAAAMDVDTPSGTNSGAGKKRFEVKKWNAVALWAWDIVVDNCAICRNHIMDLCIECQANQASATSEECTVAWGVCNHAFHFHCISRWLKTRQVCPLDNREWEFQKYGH
Target sequence (Q13616 whole entry, looked up): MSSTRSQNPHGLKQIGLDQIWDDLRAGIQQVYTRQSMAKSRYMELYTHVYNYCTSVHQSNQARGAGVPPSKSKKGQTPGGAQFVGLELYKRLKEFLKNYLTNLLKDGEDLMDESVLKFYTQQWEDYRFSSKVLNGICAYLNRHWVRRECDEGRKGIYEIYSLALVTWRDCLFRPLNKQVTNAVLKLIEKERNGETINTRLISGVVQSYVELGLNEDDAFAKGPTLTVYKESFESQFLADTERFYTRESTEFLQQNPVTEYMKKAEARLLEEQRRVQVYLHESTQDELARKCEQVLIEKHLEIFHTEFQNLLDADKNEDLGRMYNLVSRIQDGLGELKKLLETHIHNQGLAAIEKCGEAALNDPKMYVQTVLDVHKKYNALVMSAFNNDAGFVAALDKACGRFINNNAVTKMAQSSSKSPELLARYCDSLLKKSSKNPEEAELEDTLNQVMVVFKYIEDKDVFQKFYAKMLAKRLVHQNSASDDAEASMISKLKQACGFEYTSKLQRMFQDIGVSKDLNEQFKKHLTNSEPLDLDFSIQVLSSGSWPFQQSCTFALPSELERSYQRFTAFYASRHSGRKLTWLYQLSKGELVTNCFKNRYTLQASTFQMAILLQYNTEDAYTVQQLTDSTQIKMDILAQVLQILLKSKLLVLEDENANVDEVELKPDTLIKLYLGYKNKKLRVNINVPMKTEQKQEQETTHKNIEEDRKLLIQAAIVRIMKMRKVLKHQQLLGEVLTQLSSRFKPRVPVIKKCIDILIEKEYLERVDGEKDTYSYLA
* hit, by the source's call.

SMILES	ROC1-CUL1 inh
COc1ccc(OC)c(NC(=O)Cn2c(=O)oc3cc(S(=O)(=O)NCc4ccccc4)ccc32)c1	2.9
CCCN1C(=O)/C(=C/c2cc(-c3ccccc3)n(-c3ccc(C(=O)OCC)cc3)c2-c2ccccc2)C(=O)N(c2ccccc2)C1=S	18.1
O=C(N/N=C/c1cc(Br)c(O)c(Br)c1O)C1COc2ccccc2O1 (configuration not stated)	13.3
Fc1ccccc1C1Nc2ccc3ccccc3c2C2C=CCC21 (configuration not stated)	-7.2
O=C1NC(=O)C(=Cc2cc(O)c(O)c(Br)c2)C(=O)N1	49.3*
C[C@]12CCC3c4ccc(CO)cc4CCC3C1CCC2=O (some centres not stated)	12.8
CCOC(=O)c1ccc(-c2ccc(/C=C3/C(=O)NN(c4ccc(C)cc4)C3=O)o2)cc1	5.6
Cc1ccc(N2CCN(c3ccc(C)cc3)C2c2ccccc2O)cc1	-2.2
Cc1ccc([N+](=O)[O-])cc1NC(=O)CCc1ccccc1	3.6
c1ccc(-c2nc3ccccc3o2)c(-c2nc3ccccc3o2)c1	20.2
O=C(COC(=O)c1ccc(C(O)c2ccccc2)cc1)c1ccccc1 (configuration not stated)	32.3*
O=c1/c(=C\c2cccs2)sc2n1C(c1cccc(F)c1)C1=C(N=2)c2ccccc2CC1 (configuration not stated)	1.9
COc1cc(/C=C2\C(=O)NN(c3ccccc3)C2=O)cc(Br)c1OCCCOc1ccc(Cl)cc1	55.3*
CCc1n[nH]c2c1CN(C(=O)COCc1nc3ccccc3[nH]1)CC2	0.9
COC(=O)C(NNc1cccc(Cl)c1)(NC(=O)c1ccccc1C)C(F)(F)F (configuration not stated)	-3.0
O=C1O/C(=C\c2ccc(Cl)c(Cl)c2)c2ccccc21	-5.2
O=C1CCC(=O)N1c1cccc(Cl)c1	7.9
C=CCN1C(=O)S/C(=C/c2ccc(-c3cc(C(=O)O)ccc3C)o2)C1=O	6.8
CN(C)C(=O)c1cc(-c2cnn(Cc3ccccc3)c2)nc2ccc(F)cc12	7.4
CC1(O)CC(=O)C(C(=O)OCc2ccccc2)C(c2ccc(O)cc2)C1C(=O)OCc1ccccc1 (configuration not stated)	7.8
Cc1ccc2oc3ccccc3c(=O)c2c1	-4.5
O=C(CN1C(=O)S/C(=C\c2ccco2)C1=O)c1ccc(Br)cc1	-1.2
O=C(Nc1ccc2nc(SCC(=O)N3CCOCC3)sc2c1)c1ccc(Br)cc1	-9.7
Cc1ccc(COc2ccc(Cl)cc2/C=C2\C(=O)NN(c3ccccc3)C2=O)cc1	9.3
CC(C)Oc1ccc(CNC(=O)c2ccc(CN3CC(=O)N4CCCCC4C3=O)cc2)cc1 (configuration not stated)	-7.0
SMILES	ROC1-CUL1 inh
CCOC(=O)N1CCN(CC(O)COc2c(C)cccc2C)CC1 (configuration not stated)	1.1
O=C(Cn1c(O)c(C=C2C=Nc3ccccc32)sc1=O)N1CCOCC1	3.2
O=C(NC1CCCCC1)c1cc(Nc2cccc(C(F)(F)F)c2)nc2ccccc12	-16.1
CSc1nccc(-c2cc(Cl)c3c(c2)CC(CNC(=O)C2Cc4ccccc4O2)O3)n1 (configuration not stated)	5.5
O=C1C(=C2SCCS2)CC/C1=C\c1ccco1	73.5*
Cc1cc(/C=C2\C(=O)NC(=S)N(C)C2=O)c(C)n1-c1ccc(C(=O)O)cc1	2.5
CCCNS(=O)(=O)Cc1cccc(C)c1	7.1
COc1ccccc1/C=C1/SC(=S)N(CCCCCC(=O)O)C1=O	14.9
Cc1ccc(C(O)C#CC23CC4CC(CC(C4)C2)C3)o1 (configuration not stated)	99.2*
CCOC(=O)c1c(N=CC2C(=O)NC(=S)N(c3ccc(F)cc3)C2=O)sc2c1CCCC2 (configuration not stated)	8.8
CCC(C)NS(=O)(=O)c1ccc(OC)c(C(=O)O)c1 (configuration not stated)	-1.2
CCOc1cc(C(c2c(C)[nH][nH]c2=O)c2c(C)[nH][nH]c2=O)ccc1OCc1cccc2ccccc12	44.8*
O=C1C(C=NC2CCCCCCC2)C(c2ccccc2)=NN1c1nc2ccccc2s1 (configuration not stated)	2.9
COc1ccccc1N(CC(=O)NC1CCCC1)S(=O)(=O)c1ccc(C)cc1	3.9
O=C1C=CC2=C(c3ccccc3C(=O)O)C3C=CC(=O)C(Br)C3OC2=C1Br (configuration not stated)	113.3*
CCOCCCN(Cc1ccco1)S(=O)(=O)c1cc2c(cc1C)NC(=O)CO2	-7.0
Cc1ccc(N2NC(=O)/C(=C/c3cc(Cl)ccc3O)C2=O)cc1C	12.8
CC(=O)N1CCC(N(C(=O)Nc2ccc(C)c(F)c2)C(C)C)CC1	2.2
Cc1cccc2c(C(=O)N(C)C)cc(-c3cnn(Cc4ccccc4)c3)nc12	0.7
COc1cc(/C=C2\C(=O)NN(c3ccccc3)C2=O)cc(Cl)c1OCCCOc1ccc(C)cc1	92.1*
Cc1ccc(C(=O)O)c2c1N[C@@H](c1ccccc1F)[C@H]1CC=C[C@@H]21	33.0*
Cc1ccc(S(=O)(=O)Nc2ccccc2-c2ccccc2NS(=O)(=O)c2ccc(C)cc2)cc1	7.2
CCOc1ccc2ccccc2c1C(=O)N1CCN(CC)CC1	-5.7
CCCOc1ccccc1/C=C1/C(=O)NN(c2ccc(I)cc2)C1=O	10.3
Cc1ccc(N(CC(=O)Nc2ccccc2C(F)(F)F)S(=O)(=O)c2ccccc2)cc1	-11.9
SMILES	ROC1-CUL1 inh
CC(C)Oc1c(-c2ccc(F)cc2)c(=O)c1=O	-8.8
N#CC1C(=N)Oc2cc(O)c(C=Nc3ccc(Cl)c(Cl)c3)cc2C1c1cccc(I)c1 (configuration not stated)	0.5
COc1ccccc1NC(=O)COc1cccc2ccccc12	-0.4
COc1ccc(Br)cc1C(=O)Nc1nc2ccc(F)cc2s1	13.3
COc1ccccc1C1C2=C(N=c3s/c(=C/c4cccc(OCC(=O)O)c4)c(=O)n31)c1ccccc1CC2 (configuration not stated)	30.3*
COc1cc(NS(=O)(=O)c2ccc(NC(=O)c3ccccc3C(=O)O)cc2)nc(OC)n1	-1.9
O=C1NC(=Nc2ccc(F)cc2)S/C1=C\c1ccc(O)c(Br)c1	1.9
O=C1CC(CSCc2ccc(Cl)cc2)=NC(=O)N1	4.9
Cc1cc(C)cc(NC(=O)NCCc2c(C)nn(C)c2C)c1	6.5
O=C(O)c1ccc(N2C(=O)/C(=C/c3ccc4c(c3)OCO4)SC2=S)cc1	26.1*
O=C(CSc1nc(-c2ccccc2)c(-c2ccccc2)[nH]1)c1ccc(O)c(O)c1O	101.4*
Cc1ccc(Cn2nnc3c2C(=O)c2ccccc2C3=O)cc1	65.3*
O=S(=O)(O)c1ccc2ncccc2c1	2.5
O=C1C(=O)N(CC2CCCO2)C(c2ccccc2)C1C(=O)c1ccc2c(c1)OCCO2 (configuration not stated)	7.8
Nc1ccc2cccc(C(=O)O)c2n1	69.9*
CCCCC(=Nc1ccccc1C)C1C(=O)CC(c2ccccc2)CC1=O (configuration not stated)	7.1
CC(C)(CO)NCc1ccc(Cl)cc1	0.8
O=C1c2ccccc2-c2ncccc21	-6.6
O=C1NC(=Nc2cc(Cl)cc(Cl)c2)S/C1=C\c1ccco1	27.7*
CN(C)c1cnn(CC(=O)NCc2ccc(-c3ccccn3)s2)c(=O)c1	-0.7
